# Reference: PubChem BioAssay AID1565 (Sanford-Burnham Center for Chemical Genomics, 2009)
# Hit rate of the full screen: of about 290,000 compounds, about 3,200 (1.1%) were called active. The sample as a whole holds a higher share of actives than the screen did. Values without a mark were called inactive. Rule as the data show it: active = inhibition above about 60%; inactive = the rest.
# Biological target: Phosphoethanolamine/phosphocholine phosphatase (Homo sapiens) (UniProt Q8TCT1)
# Experiment: PubChem AID 1565
# Conditions: recombinant PHOSPHO1, absorbance phosphatase assay; at 13.3 µM; stronger effect = higher value
# Sequence of Phosphoethanolamine/phosphocholine phosphatase (Homo sapiens) (Q8TCT1 whole entry, looked up): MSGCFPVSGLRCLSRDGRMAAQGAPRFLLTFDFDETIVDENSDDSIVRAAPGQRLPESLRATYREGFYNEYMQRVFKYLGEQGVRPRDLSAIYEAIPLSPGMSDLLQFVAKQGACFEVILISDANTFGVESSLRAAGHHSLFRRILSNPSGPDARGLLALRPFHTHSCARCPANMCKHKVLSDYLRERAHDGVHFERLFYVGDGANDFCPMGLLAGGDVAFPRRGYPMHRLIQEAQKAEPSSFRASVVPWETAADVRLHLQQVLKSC
row,SMILES,inhibition
1,CCc1ccc(N(CC(=O)NCc2cccnc2)S(=O)(=O)c2ccccc2)cc1,4.5%
2,Cc1ccc(-n2c(C)cc(/C=N/Nc3ccc([N+](=O)[O-])cn3)c2C)c(C)c1,98.7% (active)
3,O=C(CC1SC(=Nc2ccccc2F)N(CCN2CCOCC2)C1=O)Nc1ccc(F)cc1F (stereo unspecified),64.7% (active)
4,CCOc1ccc(-c2n[nH]c(=S)n2/N=C/c2cc3c(cc2[N+](=O)[O-])OCO3)cc1,57.5%
5,Cc1ccccc1OCC(=O)NNC(=O)c1cc(S(=O)(=O)N(C)C)ccc1N1CCCC1,33.4%
6,O=C(NCc1ccc(Cl)cc1)NCc1ccc(Cl)cc1,42.1%
7,Cc1c(C(=O)NCC(c2ccco2)N2CCCC2)oc2ccc(Cl)cc12 (stereo unspecified),7%
8,COc1ccc(Cl)cc1NC(=O)CN1CCN(C(=O)N2CCOCC2)CC1,4.5%
9,Cc1ccc(C)c(NC(=O)NNC(=O)c2ccc3ccccc3c2O)c1,6.1%
10,Cc1cccc(-n2nc3c(c2NC(=O)c2cc4ccccc4o2)CS(=O)(=O)C3)c1,12.5%
11,CC1CCCCC1NC(=O)/C(C#N)=C/C=C/c1ccccc1[N+](=O)[O-] (stereo unspecified),-11.2%
12,COc1ccc(N(Cc2cc3cc(OC)ccc3[nH]c2=O)S(C)(=O)=O)cc1,-2.4%
13,CNC(=O)C1CCN(S(=O)(=O)c2c(C)noc2/C=C/c2cccc(C)c2)CC1,34.4%
14,COc1cc(/C=N/N2CCN(c3ccccc3)CC2)ccc1OC(C)=O,13.8%
15,Cc1ccc(N(C(=O)c2snc(C(N)=O)c2N)C(C(=O)NCC2CCCO2)c2c[nH]c3ccccc23)cc1 (stereo unspecified),35.7%
16,Cc1ccc(OCC(=O)NC(C)c2ccccc2)cc1C (stereo unspecified),-16.6%
17,CS(=O)(=O)NCc1ccc(C(=O)NCc2ccccc2)cc1,-10%
18,CCc1ccc(/C=N/NC(=O)c2nnn(-c3nonc3N)c2CN2CCc3ccccc32)cc1,23.3%
19,O=S(=O)(/C=C/c1ccccc1)N1CCNCC1,37%
20,Cc1nc(SCC(=O)N2CCc3ccccc3C2)c2c(C)c(C)sc2n1,9.7%
21,CCOc1ccc(NC(=O)CCC(=O)NNC(=O)NC2CCCCC2)cc1,-0.6%
22,Cc1ccc(NC(=O)C2CCCN2S(=O)(=O)c2cccc3cccnc23)c(C)c1 (stereo unspecified),70.1% (active)
23,O=C(CSc1nnc(-c2cnccn2)n1Cc1ccco1)c1ccc(Cl)c(Cl)c1,85.4% (active)
24,COCCNC(=O)NC(=O)COC(=O)C1(c2ccc(Cl)cc2)CC1,62.9% (active)
25,NC(=O)COc1ccc2c3c(c(=O)oc2c1)CCCCC3,18%
26,CCOC(=O)c1c(C)n(C)c2ccc(OC)c(NC(=O)CN3CCC4(CC3)OCCO4)c12,96.8% (active)
